RTF Ca sens inh: cardiac RTF calcium desensitization | IANBD-labeled cardiac RTF, Ca2+ fluorescence | inhibition, % at 7.15 µM | 0.12% of 340,000 active | AID 493244;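 active = inhibition above the mean inhibition of all tested compounds plus 3 SD, cut at about 17% in these data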;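 note: assay run at fixed EC70 calcium of 1.6 mM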
CRFR2-BP ag: agonists of human CRF-binding protein/CRF-R2 receptor complex; HEK293 CRF-R2/CRF-BP, calcium dye fluorescence (FLIPR); percent of saturating CRF peptide response; activation, % at 13.2 µM; 0.46% of 350,000 active;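 active = activation of at least 50%, plus an integration ratio under a set limit after plate pattern correction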;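 note: plate controls were neutral control wells without compound for no effect and CRF at EC100 for full effect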
RTF Ca sens act: increases calcium sensitivity of human cardiac regulated thin filaments; 0.24% of 340,000 active; IANBD-labeled TnC RTF fluorescence at EC20 calcium; 0% EC20 calcium, 100% full calcium; activation, % at 7.2 µM; P19429+P45379; AID 493008;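 active = activation above the mean over all tested compounds plus 3 SD, cut at about 30% in these data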;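 note: rise in fluorescence read as greater calcium sensitivity of cardiac thin filaments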
CRFBP-R2 block: blocks CRF-induced signaling of the CRF-BP/CRF-R2 complex. HEK293 CRF-R2/CRF-BP, CRF-induced calcium fluorescence. inhibition, % at 11.8 µM. 0.59% of 350,000 active;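 active = inhibition of the ligand-induced calcium signal above about 50% at the single tested concentration, limit read from the data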
ANO1 block: inhibitors of mouse TMEM16A calcium-activated chloride channel; HEK293 TMEM16A/YFP iodide influx fluorescence, ionomycin; normalized B-score (activity score, 25-100; higher = stronger inhibition) at 10 µM; 1.2% of 310,000 active; AID 588511;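 active = ratio plate-corrected score three or more library SD toward inhibition, starting fluorescence score within five deviations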;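 note: score derived from kinetic fluorescence span divided by baseline fluorescence per well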
Target sequence (Q8BHY3 whole entry, looked up): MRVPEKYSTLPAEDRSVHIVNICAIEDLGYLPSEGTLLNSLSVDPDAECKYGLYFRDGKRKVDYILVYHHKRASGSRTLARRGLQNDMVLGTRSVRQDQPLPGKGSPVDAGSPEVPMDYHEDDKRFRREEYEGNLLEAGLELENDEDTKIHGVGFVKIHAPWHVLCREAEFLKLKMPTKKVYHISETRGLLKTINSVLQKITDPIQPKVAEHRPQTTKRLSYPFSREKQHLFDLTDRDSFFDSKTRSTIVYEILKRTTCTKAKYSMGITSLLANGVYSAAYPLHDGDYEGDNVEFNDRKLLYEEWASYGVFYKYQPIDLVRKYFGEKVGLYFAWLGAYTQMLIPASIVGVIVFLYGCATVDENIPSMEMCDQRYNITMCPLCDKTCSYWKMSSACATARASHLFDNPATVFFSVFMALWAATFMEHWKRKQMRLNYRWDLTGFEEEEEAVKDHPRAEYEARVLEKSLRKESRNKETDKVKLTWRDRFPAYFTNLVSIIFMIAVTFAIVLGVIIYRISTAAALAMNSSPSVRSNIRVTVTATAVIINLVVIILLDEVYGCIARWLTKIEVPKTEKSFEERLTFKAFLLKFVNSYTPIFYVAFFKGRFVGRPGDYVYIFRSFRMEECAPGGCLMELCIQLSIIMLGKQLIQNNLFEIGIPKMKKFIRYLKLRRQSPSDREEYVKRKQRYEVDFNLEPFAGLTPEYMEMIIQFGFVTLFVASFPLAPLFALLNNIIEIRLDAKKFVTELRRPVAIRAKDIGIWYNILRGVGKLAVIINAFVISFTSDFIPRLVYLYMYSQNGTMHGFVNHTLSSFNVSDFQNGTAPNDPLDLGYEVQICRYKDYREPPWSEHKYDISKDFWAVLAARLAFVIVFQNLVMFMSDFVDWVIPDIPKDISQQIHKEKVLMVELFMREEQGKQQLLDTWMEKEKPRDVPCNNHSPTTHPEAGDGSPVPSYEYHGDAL
TMEM16A act: activates or potentiates the mouse TMEM16A chloride channel; HEK293 TMEM16A/YFP-H148Q/I152L, iodide quench fluorescence; hits give low values; 0.3% of 340,000 active; B-score at 10 µM; AID 623877;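 active = fluorescence-ratio B-score plate-corrected deviation score at least 3 library SD below zero, with starting fluorescence score within 5 deviations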;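 note: channel opened by trigger with iodide after compound preincubation; score built on the fluorescence ratio of max minus min over baseline; more negative score means more quench and so TMEM16A activation or potentiation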
Numbers without * were called inactive; i = inactive; / = no result given. Most compounds without a hit are left out; they make up all but 2.4% or so of the library.

SMILES	RTF Ca sens inh	CRFR2-BP ag	RTF Ca sens act	CRFBP-R2 block	ANO1 block	TMEM16A act
Cc1ccc(-n2c(=O)[nH]c3cc(C(=O)NC4CCN(Cc5ccccc5)CC4)ccc3c2=O)cc1	2.0	-0.6	1.4	1.2	i	i
O=C(NNC(=S)NC(=O)c1ccc(Br)cc1)c1ccc([N+](=O)[O-])cc1	-3.8	94.6*	5.2	-9.3	i	i
Cc1cc(C(=O)Nc2ccncc2)c2ccccc2n1	2.3	-0.9	-1.3	3.5	i	i
CSc1ccc(S(=O)(=O)N2CCC(C(=O)N3CCc4ccccc4C3)CC2)cc1	-6.2	1.1	5.1	6.4	i	i
Cc1ccc2c(CC(=O)NCc3ccc4c(c3)OCO4)coc2c1	-1.8	-0.1	3.1	-1.6	i	i
CCC(=O)c1ccc(OCC(=O)N2CCN(S(=O)(=O)c3ccc(Cl)s3)CC2)cc1	-3.7	-1.0	-0.9	2.4	/	i
Nc1c(C(=O)N2CCOCC2)sc2nc3c(cc12)CCC3	-21.9	3.5	-2.1	50.3*	i	i
C/C(=N\NC(=O)c1c(Cl)cnn1C)c1ccc(NC(=O)c2ccncc2)cc1	-1.7	-0.8	-4.5	11.1	i	i
Cc1ccc2cc(C#N)c(N3CCCN(C(=O)C4CCCO4)CC3)nc2c1 (configuration not stated)	-12.9	0.3	2.0	7.0	i	i
Nc1cc(S(=O)(=O)Nc2ccccc2Cl)ccc1N1CCOCC1	-3.4	1.6	1.6	4.2	i	i
COc1ccc(-c2nnc(SCc3ccccn3)n2C)cc1	-15.4	4.4	-1.9	2.1	i	i
COc1ccccc1CNc1ccc([N+](=O)[O-])cc1C	/	-0.6	/	10.9	25*	i
Cn1c(C(=O)Nc2ccc3c(c2)OCO3)cc2c(=O)n(C)c3ccccc3c21	-6.8	-2.7	2.0	0.5	i	-6.79*
COc1cc(C(=O)O/N=C2/C=C(C)C(=O)C=C2C)cc(OC)c1OC	-3.1	-0.1	-1.1	-5.1	i	i
CCOC(=O)c1ccc(NC(=O)NC2CC3CCC(C2)N3Cc2nnnn2Cc2ccco2)cc1 (configuration not stated)	-1.4	-0.2	-1.4	-10.0	i	-46.8*
Cc1occc(=O)c1OC(=O)Nc1ccccc1	-9.5	-0.6	-3.8	-7.4	i	i
COc1ccc(CN(C)C(=O)Cc2ccc(OC)c(S(=O)(=O)N3CCOCC3)c2)cc1	-14.0	2.8	-3.4	12.8	i	i
O=C(NCCCc1ccccc1)c1cccc([N+](=O)[O-])c1	2.0	-5.4	4.3	55.0*	i	i
CCCCCC(=O)NCc1c(C(F)(F)F)nn(C)c1N1CCOCC1	-2.2	-6.9	-1.4	23.1	i	i
COc1ccc(-c2nnc(NC(=O)c3ccc(S(=O)(=O)N4COCC4(C)C)cc3)o2)cc1	-5.4	-0.2	4.6	-10.1	i	i
C=CCN1C(=O)c2ccc(C(=O)OCC(=O)N(CC)c3c(N)n(Cc4ccccc4)c(=O)[nH]c3=O)cc2C1=O	0.4	-0.2	2.2	-4.5	/	i
Cc1cccc(-c2nnc(NC(=O)c3ccc(Cl)cc3)o2)c1	-2.5	108.5*	5.0	24.7	i	i
Nc1nnc(SCc2ccc(F)cc2Cl)s1	-6.2	-6.8	9.7	58.3*	i	i
CC(C)=CCc1c(O)cc2c(=O)c3ccc(O)cc3oc2c1O	0.3	-0.3	-1.0	-12.8	i	-7.03*
Cc1ccc(NC(=O)c2cc(NC(=O)/C=C\C(=O)O)ccc2N2CCCCC2)cc1	1.7	0.3	-1.7	95.4*	i	i
SMILES	RTF Ca sens inh	CRFR2-BP ag	RTF Ca sens act	CRFBP-R2 block	ANO1 block	TMEM16A act
N#Cc1c(-c2cccs2)nc(SCc2ccc(Cl)cc2)[nH]c1=O	-11.4	-1.4	1.0	55.3*	/	i
COc1cccc(CNC2CCCC2)c1	-5.4	-2.0	-1.7	0.6	i	i
CC1(C)CC(=O)C2=C(C1)OC(N)=C(C#N)[C@@H]2c1ccccc1[N+](=O)[O-]	-52.8	6.2	41.3*	-8.9	i	i
N#CC(C#N)=C1C=CC=CN1/C(=C\c1ccco1)C(=O)c1ccc(-c2ccccc2)cc1	3.0	2.5	0.1	-60.0	i	i
CCOC(=O)CN1C(=O)NC(C)(c2ccc(OC(F)F)cc2)C1=O (configuration not stated)	-0.9	-0.1	0.4	-0.8	25*	i
CC(CCc1ccccc1)NS(=O)(=O)c1ccccc1 (configuration not stated)	-2.5	-0.9	-3.2	4.4	i	i
COc1ccc(CN2CCN(C(=O)c3ccc(-c4ccccc4)cc3)CC2)c(OC)c1OC	-10.7	1.5	1.5	-2.1	i	i
COc1ccc(/C=N/N(C)C2=NS(=O)(=O)c3ccccc32)cc1	-4.6	6.0	4.2	-24.9	i	i
CC(NC(=O)C1CCN(C(=O)Nc2ccccc2)CC1)c1ccccc1 (configuration not stated)	-17.8	0.9	4.3	0.2	i	i
CC(=O)Nc1ccc(S(=O)(=O)N2c3ccccc3C(C)=CC2(C)C)cc1	3.4	3.5	-3.5	-1.6	i	i
Cc1ccc(NC(=O)c2cccc(Oc3ccc([N+](=O)[O-])cc3)c2)c(C(=O)O)c1	-4.4	-4.3	-4.0	35.8	i	i
CN(C)c1cc(Nc2ccc(O)cc2)c([N+](=O)[O-])c2nonc12	2.5	-9.7	3.2	13.7	i	i
COc1cccc(CN2CC(C(=O)NCc3ccc(Cl)s3)CCC2=O)c1 (configuration not stated)	4.0	0.7	-4.2	63.2*	/	i
CC1CC(C)CN(C(=O)CSc2nc(Cc3cccs3)nc3ccccc23)C1 (configuration not stated)	-10.0	-0.6	8.3	153.5*	i	i
COC(C(=O)Nc1ccc(S(=O)(=O)Nc2ccc(F)cc2)cc1)c1ccccc1 (configuration not stated)	-22.5	12.4	4.3	-35.8	i	i
O=C(CSc1nnnn1-c1cccnc1)NCc1cccs1	-21.8	-0.1	2.7	2.1	i	i
Cc1cccc(C(=O)NNC(=S)NC(=O)c2ccccc2)c1	-0.1	148.5*	-0.2	-25.5	100*	i
C=CCN1C=CC(=CC=C(C#N)C#N)C=C1	-46.1	67.4*	44.3*	-53.7	i	-7.68*
COc1cc(/C=C2/C(=O)NN(c3ccc(Cl)cc3)C2=O)cc(Br)c1O	-0.4	-0.5	2.7	-1.8	i	-6.21*
CCCCOc1ccc(-c2cc(C(=O)NNC(=S)NCC)c3ccccc3n2)cc1	-5.2	-0.9	1.3	-6.8	100*	i

High-throughput results from PubChem.
